Test results taken from PubChem BioAssay (NCATS).
“And” between values parts separate entries of the source, which are not always exact repeats. Equal values may be shown once. Results filed as inconclusive are left out. Values without a mark were called inactive. The source made the active and inactive calls. Calls come from the whole dose curve; as a rule, active = well fitted curve in the direction sought with a large enough effect; inconclusive = small, poorly fitted or top-dose-only effect, or another doubt; inactive = no such curve, though single readings can be large or run the other way. Where a SMILES comes first, the peptide text is derived from it. Bridges are numbered along the chain shown (N, C = ends). [ ]: non-standard residue; d: D form. The star is where a group is joined. Dab(CH2SO3H) = N[C@@H](CCNCS(=O)(=O)O)C(=O)O; X3 = CC[C@@H](C)CCCCC(=O)*; Dab = NCC[C@H](N)C(=O)O
% is set by controls: 0 for no effect and ±100 for the full control effect; potency is the fitted concentration of half-maximal effect.

Assay: qHTS Assay for Identifying Gametocytocidal Compounds (AID 743244);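 for max response: actives lower the fluorescent signal which means gametocytes are killed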
Settings: P. falciparum 3D7 stage III-V gametocytes, alamarBlue, 72 h; max response: stronger effect = lower value
In short: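 P. falciparum 3D7 stage III–V gametocytes (20,000 cells/well) were exposed to compounds for 72 h at 37 °C, 5% CO2. AlamarBlue was then added for 24 h; decreased resorufin fluorescence (Ex 525/Em 598 nm) indicated loss of viability.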
With `OC[C@H]1O[C@@H](n2cnc3c2NC=NC[C@H]3O)C[C@@H]1O` the max response was -6.17%.
`Cc1ccccc1OCC(O)CNCCOc1ccc(C(N)=O)cc1` (stereo not given) showed a max response of 6.36%.
In the case of `CN1Cc2c(N)cccc2C(c2ccccc2)C1` (stereo not given), the max response is reported as 14.6% and -4.23%.
For `Nc1nc(N)c2nc(CNc3ccc(C(=O)N[C@@H](CCC(=O)O)C(=O)O)cc3)cnc2n1`, the max response was 13.9%.
For `C[C@]12CCC(=O)C=C1CC[C@@H]1[C@@H]2[C@@H](O)C[C@@]2(C)[C@H]1CC[C@]2(O)C(=O)COP(=O)(O)O`, the max response was -12.2%.
With `CCCCC(=O)N(Cc1ccc(-c2ccccc2-c2nn[nH]n2)cc1)[C@@H](C(=O)O)C(C)C` the max response was -5.58%.
Compound `O=S(=O)(O)c1cc(O)c2c(N=Nc3ccc(Nc4ccccc4)c4c(S(=O)(=O)O)cccc34)cc(S(=O)(=O)O)cc2c1` has a max response of -8.84%.
`CCCCC(C)(O)C/C=C/[C@H]1[C@H](O)CC(=O)[C@@H]1CCCCCCC(=O)OC` (stereo not given in full) showed a max response of -1.16%.
Compound `CCCCCCCCCCCCCCCC(=O)OCC(COC(=O)CCCCCCCCCCCCCCC)OC(=O)CCCCCCCCCCCCCCC` has a max response of 4.37%.
`CC(NNC(=O)c1ccccc1)c1ccccc1` (stereo not given) showed a max response of -2.82%.
Work on `COc1ccc(CCNC[C@H](O)c2ccc(O)cc2)cc1OC` yielded a max response of 3.09%.
With `CCCCCCCCCCCC[n+]1ccc2ccccc2c1` the Potency was 1.78 µM (active).
With `CCC(=O)NS(=O)(=O)c1ccc(-c2c(-c3ccccc3)noc2C)cc1` the max response was 39.9%.
`CC1(C)S[C@@H]2[C@H](NC(=O)[C@@H](NC(=O)N3CCNC3=O)c3ccccc3)C(=O)N2[C@H]1C(=O)O` showed a max response of 5.13%.
For `O=C(O)c1cc(=O)c2c3nc4ccccc4oc-3cc(=O)c2[nH]1`, the max response was -14.4%.
`CC1=C(/C=C/C(C)=C/C=C/C(C)=C/C=C/C=C(C)/C=C/C=C(C)/C=C/C2=C(C)C(=O)CCC2(C)C)C(C)(C)CCC1=O` showed a max response of 6.31%.
With `CC1(C)S[C@@H]2[C@H](NC(=O)Cc3ccccc3)C(=O)N2[C@H]1C(=O)O` the max response was 14.5%.
`CC[C@@H](C)CCCCC(=O)N[C@@H](CCNCS(=O)(=O)O)C(=O)N[C@H](C(=O)N[C@@H](CCNCS(=O)(=O)O)C(=O)N[C@H]1CCNC(=O)[C@H]([C@@H](C)O)NC(=O)[C@H](CCNCS(=O)(=O)O)NC(=O)[C@H](CCNCS(=O)(=O)O)NC(=O)[C@H](CC(C)C)NC(=O)[C@@H](CC(C)C)NC(=O)[C@H](CCNCS(=O)(=O)O)NC1=O)[C@@H](C)O` (X3-[Dab(CH2SO3H)]T[Dab(CH2SO3H)][Dab][Dab(CH2SO3H)][dL]L[Dab(CH2SO3H)][Dab(CH2SO3H)]T; lactam 4-C) gave a max response of 5.78%.
`C=CCSSSCC=C` showed a max response of -8.99%.
For `CC(C)(C)C1(O)CCN2CC3c4ccccc4CCc4cccc(c43)C2C1` (stereo not given), the max response was 10.9%.
`CC1(C)O[C@@H]2C[C@H]3[C@@H]4CCC5=CC(=O)C=C[C@]5(C)[C@H]4[C@@H](O)C[C@]3(C)[C@]2(C(=O)CO)O1` showed a max response of -15.3%.
For `CCOc1ccc(N=Nc2ccc(N)cc2N)cc1`, the max response was 4.91%.
With `CO[C@@H]1[C@@H](O[C@@H]2O[C@H](C)[C@@H](O[C@H]3C[C@@](C)(O)[C@@H](OC(=O)CC(C)C)[C@H](C)O3)[C@H](N(C)C)[C@H]2O)[C@@H](CC=O)C[C@@H](C)C(=O)/C=C/C2OC2C[C@@H](C)OC(=O)C[C@H]1OC(C)=O` (stereo not given in full) the Potency was 10 µM (active).
Compound `Cc1cn([C@H]2C[C@H](O)[C@@H](CO)O2)c(=O)[nH]c1=O` has a max response of 5.37%.
With `CCCC(=O)O[C@]1(C(=O)COC(C)=O)CC[C@H]2[C@@H]3C[C@H](F)C4=CC(=O)C=C[C@]4(C)[C@@]3(F)[C@@H](O)C[C@@]21C` the max response was 9.8%.
In the case of `N[C@H](C(=O)O)[C@@H]1CC(Cl)=NO1`, the max response is reported as 8.42%.
For `CC(=O)O[C@]1(C(C)=O)CC[C@H]2[C@@H]3CCC4=CC(=O)CC[C@]4(C)[C@@]3(F)[C@@H](O)C[C@@]21C`, the max response was 11%.
In the case of `OCC(S)CS` (stereo not given), the Potency is reported as 3.98 µM (active).
Compound `CCOC(=O)O[C@]1(C(=O)COC(=O)CC)CC[C@H]2[C@@H]3CCC4=CC(=O)C=C[C@]4(C)[C@H]3[C@@H](O)C[C@@]21C` has a max response of 11.8%.
`CC(=O)OCC(=O)[C@@]1(O)CC[C@H]2[C@@H]3C[C@H](C)C4=CC(=O)C=C[C@]4(C)[C@H]3[C@@H](O)C[C@@]21C` gave a max response of -1.15%.
